# Assay results taken from paper PMC12136788.
# Where a chain is given by its changes, count along the chain named. Whole data set: some 24,000 sequences, median “enrichment r” near 0.99, cut for the highest 2% near 3.7. Shown is part of a subset that was picked to be rich in the highest values.
# T1: UNK ZnF1-3 (human, UniProt Q9C0B0 31-174)
# T1 sequence: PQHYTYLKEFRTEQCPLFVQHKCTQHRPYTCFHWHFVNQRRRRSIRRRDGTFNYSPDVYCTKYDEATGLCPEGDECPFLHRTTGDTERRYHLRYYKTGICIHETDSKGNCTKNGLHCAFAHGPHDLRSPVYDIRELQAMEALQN
# B1: 57396971_57397091_122_5pUTR_ENSMUSG00000021938_ENSMUST00000022507|mouse|control|control (ssRNA)
# RNA: GGGAGUUCUACAGUCCGACGAUCGCUUCAGGUUUCCUCUUAACAUCAUCUUAGCAAGUUCGCUUGGGAUGCUGGAUGAGGCCUAGACGUCAAGGUACACACGUCUCCACAUGUAUCUAUGGAAACGAAGCAAGGAAAGCCAGGCAACAGAGGAUUGAGCAUCA
# B2: 79664557_79664677_4134_CDS_ENSG00000146247_ENST00000275034|human|control|control (ssRNA)
# RNA: GGGAGUUCUACAGUCCGACGAUCACGGAAAGGCUCUGAAUCUUCACAUUGAAAUAUGAGAUUUAACAAUUCUUCACACUGUUUCUUCCAUGCUUGAAUAUCGUAAGACUGGGCUCUAUUACGUAAUCUUCUUCUAGGCUGAUGCAACAGAGGAUUGAGCAUCA
# B3: chr2:113333244:113333245:+_ENSG00000125630_ENST00000417433|hu_hu|FALSE|FALSE (ssRNA)
# RNA: GGGAGUUCUACAGUCCGACGAUCAACAUCAAGUUAAACAACAUCCAGUUUCACUUUGAUGUUCAUAGCUGCCAGUUCAGCUACAAAAUACCGAAAAACAUAAGGCACAGAAACAGUAUCGAUAGUGUCACUGCGACUACACAGCAACAGAGGAUUGAGCAUCA
# B4: chr5:128440902:128440903:+_ENSG00000066583_ENST00000173527|hu_mus|hu_hu_hu_mus_True|88_98 (ssRNA)
# RNA: GGGAGUUCUACAGUCCGACGAUCUUGAACGGUGCUGCCAAGACCUUUAGGGUAUUGUUCCGUUAUGAUAACUGGAAUCCCUAAGAUCCGAGCUCCUUGCAACAGUCUCUGUCCCACACUAAUGAUGUCCCCAAAGUAUUUGAUCAACAGAGGAUUGAGCAUCA
# B5: chr2:9725471:9725472:-_ENSG00000134308_ENST00000238081|hu_hu|FALSE|FALSE (ssRNA)
# RNA: GGGAGUUCUACAGUCCGACGAUCUGCCGCAUCACAUUCUUCUCCUGCACUGUCUGAUGUCCAAAGUGUUAGGUUGUCUCUAAGCAACUGCAUGAUGAGGGUGCUGUCUUUGUAUGAGUCUUCAUUCAGUGUAUCAAGUUCAGCCAACAGAGGAUUGAGCAUCA
# B6: 27821128_27827609_1759_CDS_ENSMUSG00000022263_ENSMUST00000090247|mouse|control|control (ssRNA)
# RNA: GGGAGUUCUACAGUCCGACGAUCGCCCUGGUGAUGAUGAAUGGCGUCUUCCAGGUCCUGCAGCUCCGAGGGAAGGUCUACUUCACCACAGGCCUUACACCACGAGUCCACGUUGCUCAUGUACUUCUCAGCCUUCUGGUGAAACAACAGAGGAUUGAGCAUCA
# B7: chr8:21961785:21961786:+_ENSG00000158863_ENST00000289921|hu_hu|FALSE|FALSE (ssRNA)
# RNA: GGGAGUUCUACAGUCCGACGAUCGCACUGAGGAGAGGGGAGGGUCUGUGACUCCCAAACCCUCGAAUAUUUUAUGAAUCUAAGAGUCCAGACGCAGUUCAUCCACGGAGAUCUGCGCCCCGUCCACACCAACACCCACGUUUGCAACAGAGGAUUGAGCAUCA
# B8: chr2:216981417:216981418:+_ENSG00000079246_ENST00000392132|hu_hu|hu_hu_hu_mus_True|8_48 (ssRNA)
# RNA: GGGAGUUCUACAGUCCGACGAUCCUGAUACUGGUCCUUGCCAGCAAGGGCAUUAUCAGUGCCAUCUGUGCCAUAGAGGACUAACGCAAUCUCAUCCUUGCUCUCCGAAAAUACCUGUCGUUGGACAAACAUGGUUAUCACUUUCAACAGAGGAUUGAGCAUCA
# B9: chr7:65705844:65705845:+_ENSG00000169902_ENST00000304842|hu_mus|hu_hu_hu_mus_False|18_108 (ssRNA)
# RNA: GGGAGUUCUACAGUCCGACGAUCAAAAGGAUCUUUAUUACAUAAAUAAGGUGCCGGCUCCCCAUGUUUAACAAUGACCUCCAGAAGGAAGGCUUGCAUGGCAGAAUCUAGCACUUCAUCAGUAACACCCGCCUCAUCCAAGCGCAACAGAGGAUUGAGCAUCA
# B10: chr18:43795804:43795805:+_ENSG00000152242_ENST00000321319|hu_hu|FALSE|FALSE (ssRNA)
# RNA: GGGAGUUCUACAGUCCGACGAUCCUCCUCCAUCUUCAUUUCAGAAUUUCAAGUUAAAUCAUGGAGUAGAGUCUAGGAAAUGAUAUCAAAGAUGCAACAGGAAAGCAACCUGCGCUCCGCGGCGACUCCGUGCCUUCUCGCUCGCAACAGAGGAUUGAGCAUCA
# B11: chr11:100882373:100882374:+_ENSMUSG00000019302_ENSMUST00000044721|mus_mus|mus_mus_mus_hu_True|38_108 (ssRNA)
# RNA: GGGAGUUCUACAGUCCGACGAUCUUCCUGGUUAGUGUUGAUUUCCUUCAGUUCAUUUUCAAUCUUCUCAAAAUUGGCCUCUAAGUCAAUCAUGUCCCGAGGGAAGGGAACCUCUGGGUUUUCACCGGUGUCCAUAAUCGGAAUCAACAGAGGAUUGAGCAUCA
# B12: chr18:33597908:33597909:-_ENSMUSG00000042834_ENSMUST00000171533|mus_hu|FALSE|FALSE (ssRNA)
# RNA: GGGAGUUCUACAGUCCGACGAUCCAUCAAAAGAGUACAUGGAUAAAAUAUAGAGAUAUACAGACAAUUGAUGAACAUAAACUACUAGGUUUGUUACAUCUAAAUGAAAAAAAAGGUGGGGGGGGGACUCUCAGCCUCUGCAAGCAACAGAGGAUUGAGCAUCA
# B13: chr1:46159212:46159213:+_ENSG00000159596_ENST00000372025|hu_mus|hu_hu_hu_mus_True|28_58 (ssRNA)
# RNA: GGGAGUUCUACAGUCCGACGAUCUCUGAUCCCUCCCAAGAAAGCUAGGAAACCGGCUCCAUAAGCCAUCUGAGUGAAAGCUAAUAUGGGGAUAUAAGACUUUGUUAUCAGCAUGACAAGUGGGGGAGCAGUAAAGGGGAUUAACAACAGAGGAUUGAGCAUCA
# B14: chr1:46159212:46159213:+_ENSG00000159596_ENST00000372025|hu_mus|hu_hu_hu_mus_True|28_108 (ssRNA)
# RNA: B13 RNA with U33A, A83G, U84G, U86C
# B15: chr1:46159212:46159213:+_ENSG00000159596_ENST00000372025|hu_mus|hu_hu_hu_mus_True|1_28 (ssRNA)
# RNA: B13 RNA with A83G, U84G, U86C, A143G
# B16: chr19:16212804:16212805:+_ENSG00000167460_ENST00000300933|hu_mus|hu_hu_hu_mus_False|88_108 (ssRNA)
# RNA: GGGAGUUCUACAGUCCGACGAUCAACAAAUAUGCAAUGAAGGAAAGCAUCAAGGAUGAACAGCAUUAAAGCUCAGUCAGAAGGCACAUGGGCAACAAUGAUCACCCCAGCAUUCUCGCUUGGAAUGCUUAAAGACAAUCUGUUCAACAGAGGAUUGAGCAUCA
# B17: chr12:51141157:51141158:+_ENSG00000066084_ENST00000301180|hu_mus|FALSE|FALSE (ssRNA)
# RNA: GGGAGUUCUACAGUCCGACGAUCUCAAAGAAAAGCAACAGAAAAUAAAAAAAAAAAAAGAAGUAGUCAUUACCAGAAGGAGGAAAAGACUAGAAGCCUGGGCAAGGCAUGAAGGUGUCUGCUGCAAUUUCAGUACUCGGGACACAACAGAGGAUUGAGCAUCA
# B18: chr2:49628383:49628384:+_ENSMUSG00000026764_ENSMUST00000028102|mus_mus|FALSE|FALSE (ssRNA)
# RNA: GGGAGUUCUACAGUCCGACGAUCUUGGUACUGACGGGGUUUGCAGACUUGCCCUGCAAAGGACCCCUCCAUCAGACUCCAAUAGCAGCCAACAGUGGCAACAACAUGAAACAAAGUGAACACAGGUAAACACAAAAUCAUCUUCAACAGAGGAUUGAGCAUCA
# B19: chr1:46159212:46159213:+_ENSG00000159596_ENST00000372025|hu_mus|hu_hu_hu_mus_True|28_48 (ssRNA)
# RNA: B13 RNA with A83G, U84G, U86C, G90A
# B20: 104520116_104520236_3471_3pUTR_ENSMUSG00000027175_ENSMUST00000111118|mouse|control|control (ssRNA)
# RNA: GGGAGUUCUACAGUCCGACGAUCAAGUUAAAAUUCCAGCCUAUGUGAAAAGAGAUACAAUUUAACACAGGUGACAGGACGCUCUGCUGUUAGUUUCCCUACAUCAAAGACUAUUCCAGUACAAUGAACAGGAGGGUUUGGAAGCAACAGAGGAUUGAGCAUCA
# B21: chr9:122046315:122046316:+_ENSMUSG00000038145_ENSMUST00000120173|mus_hu|FALSE|FALSE (ssRNA)
# RNA: GGGAGUUCUACAGUCCGACGAUCUAGUUUGGUCUGGGUGUCAAUAACUUCAUAAAGGCGGACGAUGUUAGGAUGCUGCACUAGUUUCAUGCAUCUCACUUCCUGGAAAAGAUGACCAGUAGCUAGAGUGUCCAGUUUUGUCUUCAACAGAGGAUUGAGCAUCA
# B22: chr18:33597908:33597909:-_ENSMUSG00000042834_ENSMUST00000171533|mus_hu|motif|central (ssRNA)
# RNA: B12 RNA with U82G, A83G, U85G, A86G
# Target: T1, UNK ZnF1-3
# Assay: nsRBNS (natural sequence RNA bind-n-seq); RBNS binding buffer (assumed for nsRBNS): 25 mM Tris pH 7.5, 150 mM KCl, 3 mM MgCl2, 0.01% Triton X-100, 500 ug/ml BSA, 20 U/ml SUPERase-In, 4 C; UNK is unkempt and MSI1 is Musashi-1; names of the RNAs are library labels; protein concentration not given here; high values mean tight binding
row,Binder,binding signal [enrichment R]
1,B1,0.72
2,B2,1.11
3,B3,0.877
4,B4,0.627
5,B5,0.929
6,B6,0.482
7,B7,1.03
8,B8,0.64
9,B9,0.624
10,B10,0.921
11,B11,0.664
12,B12,13.4
13,B13,1.32
14,B14,1.36
15,B15,3.95
16,B16,1.33
17,B17,4.07
18,B18,0.994
19,B19,1.5
20,B20,1.5
21,B21,0.873
22,B22,6.29
